Screening data (PubChem)
CHX counter: affects cycloheximide protein synthesis inhibition readout, counter-screen; max response, %; 12% of 300,000 active; AID 2314; cell reporter, cycloheximide protein synthesis inhibition counterscreen; in the data active = max response mostly above about 13%, no sharp cut-off; inactive = mostly below about 14%; also: read at 38.3 µM for the half of the compounds with a filed dose; 0% is about no effect
Shiga inhibitor: blocks Shiga toxin action in Vero cells; Vero cells, Shiga toxin protein synthesis inhibition reporter; inhibition, % at 38.7 µM; 9.2% of 290,000 active; in the data active = inhibition mostly above about 28%, no sharp cut-off; inactive = mostly below about 43%; also: 0% is about no effect
FMDV inh: blocks foot and mouth disease virus; FMDV antiviral cell-based qHTS; Potency, µM (highest dose often 57.9 µM), for inactives: at the highest dose activity change, negative = inhibition, usual class: inhibitors; 1.2% of 410,000 active; calls by dose curve; tested in HEK293T cells; also: read-out not given here; potency is read from the fitted curve at half-maximal effect; % is scaled to controls: 0 for no effect and ±100 for the full control effect; nearly all actives have a fitted effect of over 45% in size
Sm TGR block: blocks Schistosoma mansoni thioredoxin glutathione reductase; Q962Y6; purified TGR, DTNB reduction, TNB absorbance 405 nm; Potency, µM (series often up to 114 µM), for inactives: at the top dose activity change, negative = inhibition, hits mostly inhibitors; 3% of 360,000 active; AID 485364; active = well fitted inhibition curve with a large enough effect; also: potency is read from the fitted curve at half-maximal effect; % is scaled to controls: 0 for no effect and ±100 for the full control effect; nearly all actives have a fitted effect of over 60% in size
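Kinetic colorimetric format: TGR-catalysed, NADPH-driven DTNB reduction monitored via TNB absorbance. Enzyme dispensed at 20 nM; compound exposure 15 min at room temperature before reaction start.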
* hit, by the source's call. Hits are enriched below; roughly 12% of the tested compounds scored in any of these assays.

How did CNC(=O)c1cc(C(=O)c2ccc(C(F)(F)F)cc2)c[nH]1 do in these assays?
CHX counter: 26.7*; Shiga inhibitor: 60.2*; FMDV inh: 25.3%; Sm TGR block: -2.0%

How did COC(=O)Cn1cnc2ccccc2c1=O do in these assays?
CHX counter: 3.9; Shiga inhibitor: -15.2; FMDV inh: -9.4%; Sm TGR block: 0.0%

Results for COC(=O)c1coc(-c2ccc(OC)cc2)c1C(=O)OC ?
CHX counter: 43.4*; Shiga inhibitor: 70.5; FMDV inh: 21.9%; Sm TGR block: -26.9%

Results for COc1cc(OC)cc(C(=O)NC(=S)Nc2cccnc2)c1 ?
CHX counter: 17.0; Shiga inhibitor: 25.8; FMDV inh: -9.4%; Sm TGR block: inconclusive

Results for CCc1ccc2nc(N(CCCN(C)C)C(=O)c3ccc(S(=O)(=O)N4CCCC4)cc3)sc2c1 ?
CHX counter: 1.2; Shiga inhibitor: -4.0; FMDV inh: -7.3%; Sm TGR block: -9.5%

What do the screens show for `O=C(Cc1c(F)cccc1Cl)Nc1ccccn1`?
CHX counter: 9.9; Shiga inhibitor: 36.7*; FMDV inh: 31.9%; Sm TGR block: 5.5%

Results for COCCn1c(=O)c(CCc2ccccc2)nc2cnc(Oc3ccccc3)nc21 ?
FMDV inh: -11.7%

How did Cc1ccc(Nc2ncnc3c2oc2ccccc23)cc1 do in these assays?
CHX counter: 45.0*; Shiga inhibitor: 100.2; FMDV inh: 0.0%; Sm TGR block: 7.2%

How did C=CCn1c(SCC(=O)Nc2ccc(-c3nc4ccc(C)cc4s3)cc2)nnc1-c1ccncc1 do in these assays?
CHX counter: 19.0*; Shiga inhibitor: 38.9; FMDV inh: 33.3%; Sm TGR block: 0.3%

How did CCOc1ccc(NC(=O)c2cnn(-c3ccc(C)c(C)c3)c2C2CCN(C(=O)OC(C)(C)C)CC2)cc1 do in these assays?
FMDV inh: -19.5%; Sm TGR block: 2.2%

What do the screens show for `Cc1ccc(C2CCN(C(=O)Nc3ccccc3)C2)cc1` (stereo not given)?
CHX counter: 39.1*; Shiga inhibitor: 149.7*; FMDV inh: -45.2%; Sm TGR block: 0.0%

What do the screens show for `O=C(O)Cn1cc(/C=C2/SC(=O)N(CC(=O)N3CCCCCC3)C2=O)c2ccccc21`?
CHX counter: 9.9; Shiga inhibitor: -5.3; FMDV inh: 1.3%; Sm TGR block: -3.8%

How did Fc1ccc(NC(=S)Nc2cccc3cnccc23)cc1 do in these assays?
CHX counter: 17.4*; Shiga inhibitor: 32.5; FMDV inh: -10.2%; Sm TGR block: 44.7µM*

What do the screens show for `Cc1nnc(SCC(=O)Nc2ccccc2NC(=O)CSc2nnc(C)s2)s1`?
CHX counter: -4.6; Shiga inhibitor: -8.1; FMDV inh: -7.3%; Sm TGR block: 4.8%

Results for N#Cc1nc(-c2cccs2)oc1NCc1ccc(Cl)cc1 ?
CHX counter: 10.4; Shiga inhibitor: 9.4; FMDV inh: 11.6%; Sm TGR block: -4.5%

What do the screens show for `CCc1cc2c(cc3c(=O)n(CC(=O)NC4CCC(C)CC4)nc(CC)n32)s1` (stereo not given)?
FMDV inh: 37.6%; Sm TGR block: 7.6%

What do the screens show for `Cc1cccc(NC(=O)c2sc3nc(-c4ccc(F)cc4)cn3c2C)n1`?
CHX counter: 51.3; Shiga inhibitor: 35.4; FMDV inh: -14.1%; Sm TGR block: -11.3%

What do the screens show for `CCC1CN(Cc2cn[nH]c2-c2ccc(OC)cc2)Cc2cc(OC)ccc2O1` (stereo not given)?
FMDV inh: -20.2%

Results for CCn1c(=NC(=O)c2ccc(S(=O)(=O)N3CCOCC3)cc2)sc2cccc(OC)c21 ?
CHX counter: -3.1; Shiga inhibitor: -8.0; FMDV inh: inconclusive; Sm TGR block: -11.2%

What do the screens show for `COc1ccc(CNc2nn3c(-c4cccc(C(=O)N(C)C)c4)cnc3s2)cc1`?
FMDV inh: 0.0%

Results for Cc1ccc(-c2nnc(-c3ccc4c(c3)OCO4)o2)cc1 ?
CHX counter: 45.6*; Shiga inhibitor: 101.1*; FMDV inh: 3.8%; Sm TGR block: 3.5%

What do the screens show for `COc1ccc(NC(=O)CS(=O)(=O)c2ccccc2Cl)cc1`?
CHX counter: 16.3*; Shiga inhibitor: 28.7; FMDV inh: 94.7%; Sm TGR block: 0.2%

How did O=C(C[n+]1ccccc1)N1c2ccccc2Sc2ccccc21 do in these assays?
CHX counter: -1.8; Shiga inhibitor: 8.6; FMDV inh: 6.6%; Sm TGR block: 28.2µM*

What do the screens show for `CCN(CC)CCN1C(=O)C(=O)/C(=C(/O)c2cnn(-c3ccccc3)c2C)C1c1ccc(C)o1` (stereo not given)?
CHX counter: 47.4*; Shiga inhibitor: 87.4*; FMDV inh: 57.9%; Sm TGR block: inconclusive

What do the screens show for `Cc1cccc(-c2nc3scc(CCNS(=O)(=O)c4ccc(F)cc4C)n3n2)c1`?
FMDV inh: 17.7%; Sm TGR block: -1.5%

What do the screens show for `Cc1cccn2c(=O)c(C(=O)NCc3ccc(F)cc3)c(O)nc12`?
FMDV inh: -20.4%; Sm TGR block: 5.8%

Results for Cc1ccc2oc3c(c(=O)c2c1)C(c1cccs1)N(CCCN(C)C)C3=O (stereo not given) ?
CHX counter: 38.9*; Shiga inhibitor: 48.5*; FMDV inh: -1.2%; Sm TGR block: inconclusive
